Compounds without any hit were thinned out: in the full panel of roughly 83,000, 20% have a hit.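 Activity criterion: percent growth below 10, measured after cells in 96-well plates were exposed to a single compound concentration for 48 hours.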 A number with no mark means an inactive call. The source made the active and inactive calls.

One assay concerns TK-10 renal. The assay is described as follows: NCI-60 one-dose screen, 48 h (100 = growth as untreated, 0 = no growth, -100 = all killed). The note with it: 10 µM unless noted.
For `C=CCn1c(SCC(=O)Nc2ccc(C(=O)/C=C/c3ccc(Cl)cc3)cc2)nnc1-c1c[nH]c2ccccc12`, the growth was 103%.
Turning to `O=C(NNc1nc2cc(F)c(F)cc2n2c(CN3CC4CNCC4C3)ccc12)c1cnccn1` (stereo unspecified), the growth was 33.4%.
The same measure, in the same setting: the result for `COc1ccc2c(c1)c(CC(=O)[Se]CC#N)c(C)n2C(=O)c1ccc(Cl)cc1` reads -5.49% (active).
As to `O=C(NNc1nc2cc(F)ccc2n2c(CN3CCC(O)C3)ccc12)c1cnccn1` (stereo unspecified), the growth was 20.5%.
With `COc1ccc(COc2ccc(/C=C3\C(=O)Nc4ccccc43)cc2OC)cc1`, the growth was 113%.
In the case of `O=C(NNc1nc2cc(F)ccc2n2c(CO)ccc12)c1cnccn1`, the growth was 21%.
On the same count and under the same terms, the result for `N#Cc1cn(Cc2ccc(Cl)cc2Cl)c(C(=O)c2ccc(Br)cc2)c1N` reads 101%; that for `O=C(CN1CCN(c2cc(=O)n(-c3ccccc3)c3ccccc23)CC1)Nc1nc(-c2ccccc2)cs1`, 97.7%; that for `COc1ccc(CCOc2cc3c(cc2OC)CCN(C(=O)NCc2cocn2)C3c2ccc(C)cc2C)cc1` (stereo unspecified), 49.8%.
Same read-out and setting: with `COc1ccc(Oc2ccc(/C=N/NC(=O)CSc3nc4ccccc4c(=O)n3-c3ccc(Cl)cc3)cc2)cc1` the figure was 96.5%; with `N#Cc1cccc(CN2CCC3=C(C2)C(=O)N(Cc2ccc(Cl)cc2)C2=NCCCN23)c1`, 60.4%.
Take `O=C(NNc1nc2cc(F)ccc2n2c(CN3CC4CNCC4C3)ccc12)c1cnccn1` (stereo unspecified): the growth was 22.4%.
The same measure, in the same setting: with `CCOc1ccccc1NC1=C(Cl)C(=O)c2nc(C)ccc2C1=O` the figure was 124%; with `CCCCCc1ccc(S(=O)(=O)Nc2cccc(-c3csc(NC(=O)CCCCCN4CCN(CCO)CC4)n3)c2)cc1`, 127%; with `CCOc1ccc(NC2=C(Cl)C(=O)c3nc(C)ccc3C2=O)cc1`, 121%.
Same read-out and setting: the result for `COc1cc(/C=C2\C(=O)Nc3ccccc32)ccc1OCc1ccc(Cl)cc1` reads 136%; that for `COc1cc(-c2nc(SCCC(C)C)nc(NNC(=O)c3ccncc3)c2C#N)cc(OC)c1OC`, 52.8%; that for `O=C(NNc1nc2cc(F)cc(F)c2n2cccc12)c1cnccn1`, 21.9%.
Same read-out and setting: the result for `O=C(CCn1cc[n+](CC(=O)c2ccc(-c3ccccc3)cc2)c1)Nc1cccc2cccnc12` reads 117%; that for `COc1c(N2CC3CCCNC3C2)c(F)cc2c(=O)c(C(=O)N/N=C/c3ccc4c(c3)OCO4)cn(C3CC3)c12` (stereo unspecified), 124%; that for `COc1ccc(/C=C(/C)c2ccc3ccc(OC)cc3[o+]2)c(O)c1`, 174%.
For `CN(C)CCNC(=O)c1ccc(-c2nc3ccc4[nH]ncc4c3c3c2CCC3)cc1`, the growth is 22.1%.
Take `COc1ccccc1NC1=C(Cl)C(=O)c2nc(C)ccc2C1=O`: the growth was 148%.
The same measure, in the same setting: with `CCNC(=O)N1CCc2cc(OC)c(OCCc3ccc(OC)cc3)cc2C1c1ccc(Cl)cc1C` (stereo unspecified) the figure was 54.2%.
Still for that read-out and setting: with `Cc1cc2nc(C(Cl)Cl)nc(-c3cccs3)n2n1` the figure was 18.2%; with `CN(C)CCNC(=O)c1ccc(-c2nc3ccc4[nH]ncc4c3c3c2COCC3)cc1`, 44%; with `CN1CCN(Cc2ccc(NC(=O)c3cncc(C#Cc4cnc5ccc(OCC(C)(C)O)nn45)c3)cc2C(F)(F)F)CC1`, -18.5% (active).
For `Nc1ncc(-c2ccc3ncnc(Nc4cccc(Cl)c4F)c3c2)cn1`, the growth was -2.85% (active).
On the same count and under the same terms, the result for `COc1ccc(/C=C/C(=O)c2cccc(NC(=O)CSc3nc4ccccc4c(=O)n3-c3ccccc3)c2)cc1OC` reads 125%; that for `O=C(NNc1nc2cc(F)ccc2n2c(CN3CCCC3)ccc12)c1cnccn1`, 40.2%; that for `CC/C(=C/c1c(O)cccc1OC)c1ccc2c(OC)cccc2[o+]1`, 121%.
Still for that read-out and setting: the result for `CS(=O)(=O)Nc1cc(-c2ccc3ncc(C#N)c(NCc4ccccc4F)c3c2)cnc1Cl` reads -11.1% (active).
As for `COc1ccccc1-n1cc(C#N)c(N)c1C(=O)c1ccc(Cl)cc1`, the growth was 107%.
Same read-out and setting: the result for `N=c1c2cc(-c3ccccc3)oc2ncn1/N=C/c1ccc(Cl)cc1` reads 112%.
Same read-out and setting: the result for `C=CCn1c(SCC(=O)Nc2ccc(C(=O)/C=C/c3cc(OC)c(OC)c(OC)c3)cc2)nnc1-c1c[nH]c2ccccc12` reads 144%.
Take `COC(=O)C[Se]C(=O)Cc1c(C)n(C(=O)c2ccc(Cl)cc2)c2ccc(OC)cc12`: the growth is 70.6%.
Same read-out and setting: with `COc1ccc(NC2=C(Cl)C(=O)c3nc(C)ccc3C2=O)cc1OC` the figure was 149%; with `NC(N)=Nc1ccc(Oc2cccc(NC(N)=Nc3ccc(I)cc3F)c2)cc1`, 85.7%.

The next assay deals with ACHN renal. The assay is described as above. The note with it: 10 µM unless noted.
On to `C=CCn1c(SCC(=O)Nc2ccc(C(=O)/C=C/c3ccc(Cl)cc3)cc2)nnc1-c1c[nH]c2ccccc12`, for which the growth was 77.6%.
Same read-out and setting: with `O=C(NNc1nc2cc(F)c(F)cc2n2c(CN3CC4CNCC4C3)ccc12)c1cnccn1` (stereo unspecified) the figure was 15%; with `COc1ccc2c(c1)c(CC(=O)[Se]CC#N)c(C)n2C(=O)c1ccc(Cl)cc1`, 12%; with `O=C(NNc1nc2cc(F)ccc2n2c(CN3CCC(O)C3)ccc12)c1cnccn1` (stereo unspecified), 14.3%.
On the same count and under the same terms, the result for `COc1ccc(COc2ccc(/C=C3\C(=O)Nc4ccccc43)cc2OC)cc1` reads 92.4%; that for `O=C(NNc1nc2cc(F)ccc2n2c(CO)ccc12)c1cnccn1`, 10.2%.
On to `N#Cc1cn(Cc2ccc(Cl)cc2Cl)c(C(=O)c2ccc(Br)cc2)c1N`, for which the growth is 99%.
Take `O=C(CN1CCN(c2cc(=O)n(-c3ccccc3)c3ccccc23)CC1)Nc1nc(-c2ccccc2)cs1`: the growth is 63.8%.
For `COc1ccc(CCOc2cc3c(cc2OC)CCN(C(=O)NCc2cocn2)C3c2ccc(C)cc2C)cc1` (stereo unspecified), the growth was 18.5%.
Still for that read-out and setting: the result for `COc1ccc(Oc2ccc(/C=N/NC(=O)CSc3nc4ccccc4c(=O)n3-c3ccc(Cl)cc3)cc2)cc1` reads 7.83% (active).
On the same count and under the same terms, with `N#Cc1cccc(CN2CCC3=C(C2)C(=O)N(Cc2ccc(Cl)cc2)C2=NCCCN23)c1` the figure was 38.4%; with `O=C(NNc1nc2cc(F)ccc2n2c(CN3CC4CNCC4C3)ccc12)c1cnccn1` (stereo unspecified), 17.4%.
Turning to `CCOc1ccccc1NC1=C(Cl)C(=O)c2nc(C)ccc2C1=O`, the growth was -99.1% (active).
For `CCCCCc1ccc(S(=O)(=O)Nc2cccc(-c3csc(NC(=O)CCCCCN4CCN(CCO)CC4)n3)c2)cc1`, the growth was 99.4%.
In the case of `CCOc1ccc(NC2=C(Cl)C(=O)c3nc(C)ccc3C2=O)cc1`, the growth was -98.4% (active).
Regarding `COc1cc(/C=C2\C(=O)Nc3ccccc32)ccc1OCc1ccc(Cl)cc1`, the growth was 92.7%.
Still for that read-out and setting: with `COc1cc(-c2nc(SCCC(C)C)nc(NNC(=O)c3ccncc3)c2C#N)cc(OC)c1OC` the figure was 23%; with `O=C(NNc1nc2cc(F)cc(F)c2n2cccc12)c1cnccn1`, 14.5%.
On the same count and under the same terms, with `O=C(CCn1cc[n+](CC(=O)c2ccc(-c3ccccc3)cc2)c1)Nc1cccc2cccnc12` the figure was 104%.
Turning to `COc1c(N2CC3CCCNC3C2)c(F)cc2c(=O)c(C(=O)N/N=C/c3ccc4c(c3)OCO4)cn(C3CC3)c12` (stereo unspecified), the growth was 85.3%.
On the same count and under the same terms, the result for `COc1ccc(/C=C(/C)c2ccc3ccc(OC)cc3[o+]2)c(O)c1` reads 70.2%; that for `CN(C)CCNC(=O)c1ccc(-c2nc3ccc4[nH]ncc4c3c3c2CCC3)cc1`, 12.8%.
On the same count and under the same terms, the result for `COc1ccccc1NC1=C(Cl)C(=O)c2nc(C)ccc2C1=O` reads -99.9% (active); that for `CCNC(=O)N1CCc2cc(OC)c(OCCc3ccc(OC)cc3)cc2C1c1ccc(Cl)cc1C` (stereo unspecified), 23.1%; that for `Cc1cc2nc(C(Cl)Cl)nc(-c3cccs3)n2n1`, -36.4% (active).
The same measure, in the same setting: with `CN(C)CCNC(=O)c1ccc(-c2nc3ccc4[nH]ncc4c3c3c2COCC3)cc1` the figure was 69.4%; with `CN1CCN(Cc2ccc(NC(=O)c3cncc(C#Cc4cnc5ccc(OCC(C)(C)O)nn45)c3)cc2C(F)(F)F)CC1`, -33.3% (active).
Regarding `Nc1ncc(-c2ccc3ncnc(Nc4cccc(Cl)c4F)c3c2)cn1`, the growth is 25.3%.
The same measure, in the same setting: the result for `COc1ccc(/C=C/C(=O)c2cccc(NC(=O)CSc3nc4ccccc4c(=O)n3-c3ccccc3)c2)cc1OC` reads 100%.
As to `O=C(NNc1nc2cc(F)ccc2n2c(CN3CCCC3)ccc12)c1cnccn1`, the growth is 13.3%.
On to `CC/C(=C/c1c(O)cccc1OC)c1ccc2c(OC)cccc2[o+]1`, for which the growth was 99.2%.
As for `CS(=O)(=O)Nc1cc(-c2ccc3ncc(C#N)c(NCc4ccccc4F)c3c2)cnc1Cl`, the growth was 10.9%.
Regarding `COc1ccccc1-n1cc(C#N)c(N)c1C(=O)c1ccc(Cl)cc1`, the growth was 93%.
Same read-out and setting: with `N=c1c2cc(-c3ccccc3)oc2ncn1/N=C/c1ccc(Cl)cc1` the figure was 34.3%; with `C=CCn1c(SCC(=O)Nc2ccc(C(=O)/C=C/c3cc(OC)c(OC)c(OC)c3)cc2)nnc1-c1c[nH]c2ccccc12`, 52.2%.
With `COC(=O)C[Se]C(=O)Cc1c(C)n(C(=O)c2ccc(Cl)cc2)c2ccc(OC)cc12`, the growth was 53.2%.
On the same count and under the same terms, the result for `COc1ccc(NC2=C(Cl)C(=O)c3nc(C)ccc3C2=O)cc1OC` reads 95%; that for `NC(N)=Nc1ccc(Oc2cccc(NC(N)=Nc3ccc(I)cc3F)c2)cc1`, 101%.
